Several values for one entry are separate records, joined by “and”; a condition that tells them apart may be missing. Equal entries are not always repeated. Where two headings read alike, the source gives them in different places.
Columns and labels:
VPS34 = system: T1, VPS34; details: concentration: 1 μM, replicates: in singlicate, n = 1
T1 construct: gene PIK3C3

VRK2 = details: concentration: 1 μM, replicates: in singlicate, n = 1
WEE1 = details: concentration: 1 μM, replicates: in singlicate; n = 1
WEE2 = details: concentration: 1 μM, replicates: in singlicate, n = 1
WNK1 = details: concentration: 1 μM, replicates: in singlicate, n = 1
WNK2 = details: concentration: 1 μM, replicates: in singlicate, n = 1
WNK3 = details: concentration: 1 μM, replicates: in singlicate, n = 1
WNK4 = details: concentration: 1 μM, replicates: in singlicate, n = 1
YANK1 = system: T2, YANK1; details: concentration: 1 μM, replicates: in singlicate, n = 1
T2 construct: gene STK32A

YANK2 = system: T3, YANK2; details: concentration: 1 μM, replicates: in singlicate, n = 1
T3 construct: gene STK32B
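Also: KINOMEscan kinase panel screen.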

Structure (SMILES)	%Inh (VPS34) [%]	%Inh (VRK2) [%]	%Inh (WEE1) [%]	%Inh (WEE2) [%]	%Inh (WNK1) [%]	%Inh (WNK2) [%]	%Inh (WNK3) [%]	%Inh (WNK4) [%]	%Inh (YANK1) [%]	%Inh (YANK2) [%]	%Inh (VPS34; 1 µM)	%Inh (VRK2; 1 µM)	%Inh (WEE2; 1 µM)	%Inh (WNK2; 1 µM)	%Inh (WNK3; 1 µM)	%Inh (WNK4; 1 µM)	%Inh (YANK1; 1 µM)	%Inh (WNK1; 1 µM)	%Inh (YANK2; 1 µM)
Cc1nnc(-c2ccc(C)c(-c3ccc(C(=O)Nc4ccc(NS(C)(=O)=O)cc4)cc3)c2)o1 [GW702865]	0	0	17	0	0	1	35	26	6	0	–	–	–	–	–	–	–	–	–
COc1ccc(Nc2nccc(N3CCC(NC(=O)Nc4cc(C)ccc4C)C3)n2)cc1 (stereo not drawn) [GSK1379741]	0	0	14	0	7	59	18	40	0	0	–	–	–	–	–	–	–	–	–
Cc1c2ccc(N(C)c3ccnc(Nc4cccc(S(N)(=O)=O)c4)n3)cc2nn1Cc1ccccc1.Cl.Cl [GW787226]	0	0	0	6	0	0	0	0	0	0	–	–	–	–	–	–	–	–	–
CCn1cnc2c(N)ncnc21 [GW345098]	1	0	2	14	0	0	0	0	0	0	–	–	–	–	–	–	–	–	–
O=c1cc(N2CCOCC2)nc2n(Cc3cccc(C(F)(F)F)c3)ccn12 [GSK2297543]	93.9	0	6	10	2	0	19	22	0	0	–	–	–	–	–	–	–	–	–
O=C(NCCNc1ccnc(Nc2ccc(F)cc2)n1)c1cc2ccccc2s1 [GSK1379874]	16	0	38	5	0	0	16	39	0	0	–	–	–	–	–	–	–	–	–
O=c1cc(N2CCOCC2)nc2n(Cc3cccc(F)c3)ccn12 [GSK2297430]	93.9	0	0	9	0	12	8	3	7	14	–	–	–	–	–	–	–	–	–
NCCNS(=O)(=O)c1ccc(-c2ccnc3[nH]ccc23)cc1 [GSK977617]	–	–	9	–	0	–	–	–	–	0	90% and 80%	13% and 7%	5% and 15%	7% and 0%	8% and 15%	0% and 5%	36% and 0%	–	–
Cc1nnc(-c2ccc3ncc(-c4ccc(S(C)=O)cc4)n3c2)o1 (stereo not drawn)	27	0	0	13	0	1	0	7	0	0	–	–	–	–	–	–	–	–	–
O=C1NC(=O)C(N2CCc3ccccc32)=C1c1cccc(Cl)c1 [SB-408010]	0	0	0	4	0	14	0	89	0	19	–	–	–	–	–	–	–	–	–
COc1ccc(S(=O)(=O)NC2CCN(c3cc(C)nc(Nc4cccc(C#N)c4)n3)CC2)cc1.O=C(O)C(F)(F)F [GSK1653539]	0	0	17	6	15	0	38	12	4	0	–	–	–	–	–	–	–	–	–
Cn1ccc2ncnc(Oc3ccc(NC(=O)Nc4ccncc4)c(Cl)c3)c21	0	0	0	0	0	0	0	0	0	5	–	–	–	–	–	–	–	–	–
O=C(NCCNc1ccnc(Nc2ccc(F)cc2)n1)Nc1ccccc1F [GSK1379880]	0	0	13	3	0	0	4	41	2	0	–	–	–	–	–	–	–	–	–
CNc1ncnc2[nH]ncc12 [SKF-18355]	30	10	5	0	0	0	12	0	0	9	–	–	–	–	–	–	–	–	–
Cc1cccc(-c2nc(-c3ccc(S(C)(=O)=O)cc3)sc2-c2ccncc2)c1	12	0	0	7	0	0	0	0	0	23	–	–	–	–	–	–	–	–	–
O=c1cc(N2CCOCC2)nc2n(Cc3cccc(Cl)c3Cl)c(C3CC3)nn12 [GSK2358994]	100	0	0	0	0	0	0	0	0	0	–	–	–	–	–	–	–	–	–
Cl.Nc1ncnc2occ(-c3ccc(NC(=O)Nc4cc(C(F)(F)F)ccc4F)cc3)c12 [SB-707548]	5	0	10	6	4	11	28	13	0	17	–	–	–	–	–	–	–	–	–

Structure (SMILES)	%Inh (VPS34) [%]	%Inh (VRK2) [%]	%Inh (WEE1) [%]	%Inh (WEE2) [%]	%Inh (WNK1) [%]	%Inh (WNK2) [%]	%Inh (WNK3) [%]	%Inh (WNK4) [%]	%Inh (YANK1) [%]	%Inh (YANK2) [%]	%Inh (VPS34; 1 µM)	%Inh (VRK2; 1 µM)	%Inh (WEE2; 1 µM)	%Inh (WNK2; 1 µM)	%Inh (WNK3; 1 µM)	%Inh (WNK4; 1 µM)	%Inh (YANK1; 1 µM)	%Inh (WNK1; 1 µM)	%Inh (YANK2; 1 µM)
CN(C(=O)c1ccc(-c2cc(-c3c[nH]nc3-c3ccccn3)ccn2)cc1)C1CCOCC1 [GW810083]	24	100	0	22	0	0	0	0	0	0	–	–	–	–	–	–	–	–	–
CC(C)(C)n1cnc2c(N)ncnc21 [SKF-97359]	15	100	0	12	0	25	40	0	0	0	–	–	–	–	–	–	–	–	–
NS(=O)(=O)c1cccc(-c2ccc3nccc(-c4cccc(S(N)(=O)=O)c4)c3c2)c1 [GW867253]	78	12	0	0	7	0	0	0	0	0	–	–	–	–	–	–	–	–	–
Fc1ccc(-c2ncn(CCCN3CCOCC3)c2-c2cccnc2)cc1 [SB-211743]	0	20	0	0	8	0	0	0	0	0	–	–	–	–	–	–	–	–	–
COc1ccc(Nc2nccc(N3CCC(NC(=O)Nc4cccc(C(C)=O)c4)C3)n2)cc1 (stereo not drawn) [GSK1379731]	31	95.1	6	0	4	6	28	0	0	0	–	–	–	–	–	–	–	–	–
C[C@@H](Oc1cc(-n2cnc3ccc(NC(=O)NC(C)(C)C)cc32)sc1C(N)=O)c1ccccc1Cl [GSK346294]	0	5	5	12	14	25	33	0	0	0	–	–	–	–	–	–	–	–	–
Fc1ccc(-c2ncn(CCCN3CCOCC3)c2-c2ccccn2)cc1 [SB-211742]	20	0	21	11	0	0	5	0	0	0	–	–	–	–	–	–	–	–	–
COc1ccc(CNC(=O)NC2CCN(c3ccnc(Nc4ccc(OC)cc4)n3)C2)cc1 (stereo not drawn) [GSK1379727]	0	32	9	7	4	0	44	63	0	0	–	–	–	–	–	–	–	–	–
NS(=O)(=O)c1cccc(-c2ccc3ncc(N4CCOCC4)nc3c2)c1 [GSK1535721]	87	8	5	8	0	0	24	16	2	3	–	–	–	–	–	–	–	–	–
NS(=O)(=O)CCc1cccc(Nc2nccc(-c3c(-c4cccc(NC(=O)c5c(F)cccc5F)c4)nn4ccccc34)n2)c1 [GSK336735]	0	0	0	0	0	6	18	12	23	77	–	–	–	–	–	–	–	–	–
COc1cc(Nc2nccc(N3CCC(NC(=O)c4cccc(NC(C)=O)c4)C3)n2)cc(OC)c1OC (stereo not drawn) [GSK1379754]	35	0	4	1	6	0	14	0	0	0	–	–	–	–	–	–	–	–	–
COc1cc2ncn(-c3cc(OCc4sccc4Cl)c(C(N)=O)s3)c2cc1OC [GSK448459]	60	5	4	5	19	45	60	31	11	0	–	–	–	–	–	–	–	–	–
Cc1ccc(NC(=O)c2ccnc(N3CCN(C)CC3)c2)cc1-c1ccc(C(=O)NCC2CC2)cc1 [GW775604]	0	17	0	0	0	0	0	0	0	1	–	–	–	–	–	–	–	–	–
O=C(NOCC1CC1)c1ccc(F)c(F)c1Nc1ccc(I)cc1Cl	0	0	0	0	0	0	0	0	6	0	–	–	–	–	–	–	–	–	–
Cl.Cl.Cl.Fc1ccc(-c2ncn(C3CCNCC3)c2-c2ccnc(Nc3ccccc3)n2)cc1 [SB-238039]	–	100	0	–	–	0	–	–	–	–	44% and 8%	–	0% and 24%	–	26% and 0%	30% and 0%	95.6% and 93.7%	30% and 0%	94.1% and 88%
O=C(Nc1cccc(-c2nn3ncccc3c2-c2ccnc(Nc3cccc(C(F)(F)F)c3)n2)c1)c1c(F)cccc1F [GSK299495]	0	20	2	24	15	0	44	27	0	15	–	–	–	–	–	–	–	–	–

From article PMC5540273 (PLoS ONE, 2017)
